These compounds were tested against UniProt P0AEZ1 (assay: log2 fold change of tryptic peptide abundance, ligand vs vehicle (limited proteolysis) (log2 ratio); higher = more trypsin-susceptible (destabilized)). Conditions: peptide sequence: DYWNNGIR; peptide start residue: 105; ligand concentration: 5 mM; sample: E. coli desalted lysate; replicate design: treated before aliquoting.
Description: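 HT-PELSA: desalted E. coli K-12 BW25113 lysate (with 12 mM MgCl2) incubated with 5 mM ATP (pH 7) or water for 30 min at 25 C, then a 4 min trypsin pulse at 22 C. Peptides were quantified by DIA-MS (4 replicates). Value is the peptide log2 fold change (treated/control); negative = stabilized. Scale: negative = ligand-stabilized region.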
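Note: lysate desalted by size exclusion to strip endogenous ATP, peptide intensities built from DIA-NN precursor signals, and peptides missing any value discarded before comparison.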

Chain of UniProt P0AEZ1 (P0AEZ1 whole entry): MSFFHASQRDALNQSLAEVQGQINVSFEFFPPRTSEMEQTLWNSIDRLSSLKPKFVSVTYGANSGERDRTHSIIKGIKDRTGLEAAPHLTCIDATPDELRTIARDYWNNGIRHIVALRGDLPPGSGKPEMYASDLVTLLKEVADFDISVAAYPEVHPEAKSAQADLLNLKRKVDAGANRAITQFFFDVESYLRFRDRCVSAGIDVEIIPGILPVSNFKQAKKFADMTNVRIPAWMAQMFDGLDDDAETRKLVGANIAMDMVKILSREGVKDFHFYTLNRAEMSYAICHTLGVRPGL

| Structure (SMILES) | log2 fold change |
| --- | --- |
| Nc1ncnc2c1ncn2[C@@H]1O[C@H](COP(=O)(O)OP(=O)(O)OP(=O)(O)O)[C@@H](O)[C@H]1O [adenosine 5'-triphosphate] | -1.01 |

From the supplement of paper PMC12819154, “High-throughput peptide-centric local stability assay extends protein–ligand identification to membrane proteins, tissues and bacteria” (Nature Structural & Molecular Biology, 2025)
